Targets with the largest changes are over-represented here; the source holds about 21,000 in all.
compound: CC1Cc2ccccc2N1C(=O)C1CCCN(C1)C(=O)CCl (mixture of isomers) [TRIM25 ligand 11 (diastereomer mixture)]; assay: probe-labelled cysteine peptide fold change vs DMSO (competition) (log2 fold change); higher = less target engagement (more negative = stronger competition); conditions: 10 µM; THP-1; incubation time: 4 h
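Note: competitive chemoproteomic profiling in live THP-1 cells with an iodoacetamide desthiobiotin (IA-DTB) probe, comparing probe-labelled peptide intensities in compound-treated cells against DMSO-treated controls.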

Sequence of UniProt P50502 (P50502 whole entry): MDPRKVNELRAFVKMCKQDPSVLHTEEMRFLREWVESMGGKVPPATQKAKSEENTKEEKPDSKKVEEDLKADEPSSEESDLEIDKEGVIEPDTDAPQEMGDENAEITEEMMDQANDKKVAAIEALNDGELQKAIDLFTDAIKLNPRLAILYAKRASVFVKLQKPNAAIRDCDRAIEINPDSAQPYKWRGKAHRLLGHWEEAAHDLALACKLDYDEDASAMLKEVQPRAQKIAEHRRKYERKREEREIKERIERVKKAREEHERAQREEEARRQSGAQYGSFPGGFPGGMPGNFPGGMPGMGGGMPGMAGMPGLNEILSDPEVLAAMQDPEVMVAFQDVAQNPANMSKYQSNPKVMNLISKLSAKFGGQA
Sequence of UniProt Q8WUH2 (Q8WUH2 whole entry, looked up): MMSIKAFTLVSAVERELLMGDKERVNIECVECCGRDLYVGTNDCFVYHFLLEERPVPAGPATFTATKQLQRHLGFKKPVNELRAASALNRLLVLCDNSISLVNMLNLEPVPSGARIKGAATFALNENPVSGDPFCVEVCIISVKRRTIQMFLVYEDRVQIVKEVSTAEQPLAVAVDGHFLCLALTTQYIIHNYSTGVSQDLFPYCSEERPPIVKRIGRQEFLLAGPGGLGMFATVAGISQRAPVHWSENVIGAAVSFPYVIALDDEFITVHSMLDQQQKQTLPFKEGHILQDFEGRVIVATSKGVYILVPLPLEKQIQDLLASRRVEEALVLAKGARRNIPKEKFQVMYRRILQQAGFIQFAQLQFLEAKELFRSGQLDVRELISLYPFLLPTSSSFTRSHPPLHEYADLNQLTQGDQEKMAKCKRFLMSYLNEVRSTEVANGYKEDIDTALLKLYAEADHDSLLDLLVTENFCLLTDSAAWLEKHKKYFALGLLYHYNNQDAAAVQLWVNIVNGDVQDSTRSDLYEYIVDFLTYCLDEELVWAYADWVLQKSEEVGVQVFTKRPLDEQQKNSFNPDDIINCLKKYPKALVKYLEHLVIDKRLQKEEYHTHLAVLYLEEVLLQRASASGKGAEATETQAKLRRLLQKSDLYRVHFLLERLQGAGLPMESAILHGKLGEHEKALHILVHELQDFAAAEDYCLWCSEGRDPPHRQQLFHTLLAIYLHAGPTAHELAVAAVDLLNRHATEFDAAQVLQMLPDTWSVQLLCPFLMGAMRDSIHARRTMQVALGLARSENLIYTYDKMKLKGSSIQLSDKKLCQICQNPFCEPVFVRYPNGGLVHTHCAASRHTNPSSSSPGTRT
Sequence of UniProt Q969E4 (Q969E4 whole entry): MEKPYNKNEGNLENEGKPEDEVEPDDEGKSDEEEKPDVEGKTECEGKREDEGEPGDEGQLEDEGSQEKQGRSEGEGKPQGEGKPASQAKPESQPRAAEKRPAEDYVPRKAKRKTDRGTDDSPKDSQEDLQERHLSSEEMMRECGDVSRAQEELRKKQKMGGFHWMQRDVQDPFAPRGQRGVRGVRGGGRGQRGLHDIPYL
Sequence of UniProt P53597 (P53597 whole entry, looked up): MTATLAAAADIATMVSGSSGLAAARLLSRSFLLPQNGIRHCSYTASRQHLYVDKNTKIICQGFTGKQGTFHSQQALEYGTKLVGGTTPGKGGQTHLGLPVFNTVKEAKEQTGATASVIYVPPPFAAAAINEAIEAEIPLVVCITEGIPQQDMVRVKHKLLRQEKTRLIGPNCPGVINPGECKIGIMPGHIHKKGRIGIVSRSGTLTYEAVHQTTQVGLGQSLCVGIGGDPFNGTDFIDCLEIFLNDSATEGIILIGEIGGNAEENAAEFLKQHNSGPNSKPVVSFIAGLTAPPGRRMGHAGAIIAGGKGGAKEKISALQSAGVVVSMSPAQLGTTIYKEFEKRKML
Sequence of UniProt Q6P1X5 (Q6P1X5 whole entry, looked up): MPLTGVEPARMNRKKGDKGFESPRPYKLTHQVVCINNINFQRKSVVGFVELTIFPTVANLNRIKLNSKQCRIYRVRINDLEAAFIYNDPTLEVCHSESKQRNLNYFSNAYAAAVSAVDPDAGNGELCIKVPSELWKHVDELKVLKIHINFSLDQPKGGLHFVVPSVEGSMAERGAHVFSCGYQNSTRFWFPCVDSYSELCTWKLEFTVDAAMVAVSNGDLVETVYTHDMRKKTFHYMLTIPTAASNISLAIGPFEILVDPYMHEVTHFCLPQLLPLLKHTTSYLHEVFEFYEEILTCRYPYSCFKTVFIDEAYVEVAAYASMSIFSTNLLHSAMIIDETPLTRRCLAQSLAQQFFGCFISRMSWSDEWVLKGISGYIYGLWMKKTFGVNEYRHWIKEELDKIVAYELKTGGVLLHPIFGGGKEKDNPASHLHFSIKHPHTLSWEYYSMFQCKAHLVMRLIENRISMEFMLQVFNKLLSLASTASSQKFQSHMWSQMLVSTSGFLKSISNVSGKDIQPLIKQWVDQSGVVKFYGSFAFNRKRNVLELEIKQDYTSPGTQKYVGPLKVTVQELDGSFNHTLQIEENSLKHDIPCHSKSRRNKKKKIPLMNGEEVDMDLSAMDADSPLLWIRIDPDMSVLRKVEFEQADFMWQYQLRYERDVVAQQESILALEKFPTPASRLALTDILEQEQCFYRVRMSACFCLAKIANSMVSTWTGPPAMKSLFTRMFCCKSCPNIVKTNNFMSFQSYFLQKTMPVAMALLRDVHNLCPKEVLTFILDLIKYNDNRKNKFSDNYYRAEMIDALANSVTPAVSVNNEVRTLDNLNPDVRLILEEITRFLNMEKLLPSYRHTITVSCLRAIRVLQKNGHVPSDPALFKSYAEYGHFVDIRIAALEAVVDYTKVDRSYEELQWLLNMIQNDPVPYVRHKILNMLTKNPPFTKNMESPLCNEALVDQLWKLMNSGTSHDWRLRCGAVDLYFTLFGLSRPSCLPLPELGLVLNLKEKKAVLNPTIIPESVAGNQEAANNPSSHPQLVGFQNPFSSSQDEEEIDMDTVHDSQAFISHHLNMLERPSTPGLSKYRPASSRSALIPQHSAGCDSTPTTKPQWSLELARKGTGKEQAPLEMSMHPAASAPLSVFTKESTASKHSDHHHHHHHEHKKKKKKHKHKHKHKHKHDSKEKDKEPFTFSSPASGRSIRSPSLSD
Sequence of UniProt Q12767 (Q12767 whole entry, looked up): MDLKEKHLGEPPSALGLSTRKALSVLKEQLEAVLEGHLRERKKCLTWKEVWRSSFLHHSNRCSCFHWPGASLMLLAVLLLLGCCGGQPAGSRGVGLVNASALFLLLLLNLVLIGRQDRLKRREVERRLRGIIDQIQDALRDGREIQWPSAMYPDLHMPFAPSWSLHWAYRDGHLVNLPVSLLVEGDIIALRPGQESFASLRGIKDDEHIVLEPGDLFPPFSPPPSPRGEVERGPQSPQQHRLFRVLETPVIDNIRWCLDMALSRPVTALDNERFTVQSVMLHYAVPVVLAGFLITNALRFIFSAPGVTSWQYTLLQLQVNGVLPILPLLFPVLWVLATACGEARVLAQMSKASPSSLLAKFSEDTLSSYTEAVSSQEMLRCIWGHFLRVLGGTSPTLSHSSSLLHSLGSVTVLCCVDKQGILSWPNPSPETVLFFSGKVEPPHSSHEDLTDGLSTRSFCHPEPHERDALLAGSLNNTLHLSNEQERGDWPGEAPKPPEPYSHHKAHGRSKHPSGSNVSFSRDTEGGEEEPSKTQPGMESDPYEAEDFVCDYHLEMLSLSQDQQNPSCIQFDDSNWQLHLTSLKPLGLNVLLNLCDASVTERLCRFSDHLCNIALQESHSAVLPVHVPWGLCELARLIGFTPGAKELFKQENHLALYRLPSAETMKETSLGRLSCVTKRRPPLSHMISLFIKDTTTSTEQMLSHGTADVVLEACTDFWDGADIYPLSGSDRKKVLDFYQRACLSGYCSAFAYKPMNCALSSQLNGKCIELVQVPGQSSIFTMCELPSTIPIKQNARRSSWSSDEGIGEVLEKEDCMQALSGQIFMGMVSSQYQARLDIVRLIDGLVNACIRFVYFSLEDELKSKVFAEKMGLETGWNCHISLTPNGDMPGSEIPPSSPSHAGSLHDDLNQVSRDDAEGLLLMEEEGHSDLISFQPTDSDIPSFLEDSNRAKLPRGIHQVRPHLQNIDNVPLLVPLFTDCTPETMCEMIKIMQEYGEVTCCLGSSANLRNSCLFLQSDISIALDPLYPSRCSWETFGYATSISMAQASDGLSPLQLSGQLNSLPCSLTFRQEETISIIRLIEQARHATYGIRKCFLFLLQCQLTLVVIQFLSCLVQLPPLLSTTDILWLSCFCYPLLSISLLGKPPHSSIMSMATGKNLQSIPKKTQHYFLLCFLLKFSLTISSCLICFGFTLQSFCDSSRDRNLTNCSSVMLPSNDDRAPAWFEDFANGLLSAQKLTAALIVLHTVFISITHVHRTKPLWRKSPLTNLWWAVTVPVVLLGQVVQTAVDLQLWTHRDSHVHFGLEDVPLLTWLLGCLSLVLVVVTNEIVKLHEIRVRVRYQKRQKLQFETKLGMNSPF
Sequence of UniProt Q9UGI8 (Q9UGI8 whole entry, looked up): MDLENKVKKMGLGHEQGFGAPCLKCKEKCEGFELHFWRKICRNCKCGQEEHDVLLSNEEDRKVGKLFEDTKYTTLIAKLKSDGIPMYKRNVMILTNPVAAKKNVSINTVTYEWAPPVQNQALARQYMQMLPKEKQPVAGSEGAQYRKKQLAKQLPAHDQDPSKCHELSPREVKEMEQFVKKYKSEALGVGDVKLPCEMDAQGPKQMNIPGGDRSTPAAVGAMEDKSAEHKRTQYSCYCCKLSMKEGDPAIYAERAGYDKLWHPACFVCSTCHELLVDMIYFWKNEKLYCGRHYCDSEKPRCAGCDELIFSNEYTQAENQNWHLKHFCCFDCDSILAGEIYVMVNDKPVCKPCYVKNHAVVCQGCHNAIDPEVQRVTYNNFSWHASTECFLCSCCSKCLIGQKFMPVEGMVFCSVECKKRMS

Target	probe-labelled cysteine peptide fold change
TOP2B_Q02880-2_7_SGGCGAGAGVGGGNGALTWVNNAAK (UniProt Q02880)	-0.0783
TIAL1_Q01085_205+209_NCTVYCGGIASGLTDQLMR (UniProt Q01085)	0.161
SUPT16H_Q9Y5B9_574_INFYCPGSALGR (UniProt Q9Y5B9)	0.121
TET3_O43151_1381_GKPWSPCK (UniProt O43151)	-0.294
TBCD_Q9BTW9_457_GACSVGTNVR (UniProt Q9BTW9)	0.145
TDRD7_Q8NHU6_284_EDLNQGILQQFEHWPHICTVEK (UniProt Q8NHU6)	0.0148
SUCLG1_P53597_172_LIGPNCPGVINPGECK (UniProt P53597)	-0.0627
TMEM94_Q12767_381_CIWGHFLR (UniProt Q12767)	-0.00858
THBS1_P07996_754_IPDDRDNCPFHYNPAQYDYDRDDVGDR (UniProt P07996)	0.813
SSH3_Q8TE77_634_TQAFQEQEQGQGQGQGEPCISSTPR (UniProt Q8TE77)	-0.0571
THOC2_Q8NI27_743_DALLDHDLALPLCLLMAQQR (UniProt Q8NI27)	0.0629
TCEAL3_Q969E4_44_TECEGKREDEGEPGDEGQLEDEGSQEK (UniProt Q969E4)	-0.32
TADA2B_Q86TJ2_32+35_CTECQDIELCPECFSAGAEIGHHR (UniProt Q86TJ2)	0.502
TLE1_Q04724_47_IKEEFQFLQAQYHSLKLECEK<|>TLE2_Q04725_46_IKEEFQFLQAQYHSLKLECEK (UniProt Q04725+Q04724)	-0.573
TGFBRAP1_Q8WUH2_32_VNIECVECCGR (UniProt Q8WUH2)	-0.0319

same assay, conditions: 50 µM; THP-1; incubation time: 4 h

Target	probe-labelled cysteine peptide fold change
STK11IP_Q8N1F8_918_NCVSATEEEVTPQHR (UniProt Q8N1F8)	0.108
TANC1_Q9C0D5_800_MDALSCFLIK (UniProt Q9C0D5)	0.0229
TES_Q9UGI8_22_MGLGHEQGFGAPCLK (UniProt Q9UGI8)	-0.176
ST13_P50502_209_LLGHWEEAAHDLALACKLDYDEDASAMLK (UniProt P50502)	-0.574
TARSL2_A2RTX5_546_FQQDDAHIFCTVEQIEEEIK (UniProt A2RTX5)	0.235
TRIP6_Q15654_362+365+368_AYHPGCFTCVVCHR (UniProt Q15654)	0.0784
TAF2_Q6P1X5_357_CLAQSLAQQFFGCFISR (UniProt Q6P1X5)	-0.862
